# Out of some 5,500 compounds screened, about 2,000 (36%) were called active. About 18% were inconclusive and are not listed. Some of the results follow. Unmarked numbers belong to inactive results. Rule as the data show it: active = normalized growth mostly below about 0.91 (no sharp cut-off); inconclusive = no clear call, values can overlap the other calls; inactive = mostly above about 0.92.
# Assay: chemical genetic growth profiling, strain panel (AID 1159580);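 also: tested at 20 µM; growth read once vehicle control cultures reached saturation at 30 °C; 1 = growth at the plate median or of vehicle wells; lower values mean less growth of the strain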
# Conditions: S. cerevisiae deletion strains, growth OD
# [1] = locus YAR019C, strain CDC15, hits give low values
# [2] = locus YBL105C, strain PKC1, hits give low values
# [3] = locus YBR135W, strain CKS1, hits give low values
# [4] = locus YBR136W, strain MEC1, hits give low values
# [5] = locus YBR160W, strain CDC28, hits give low values
# [6] = locus YDL017W, strain CDC7, hits give low values
# [7] = locus YDL028C, strain MPS1, hits give low values
# [8] = locus YDL101C, strain DUN1, hits give low values
# [9] = locus YDL108W, strain KIN28, hits give low values
# [10] = locus YDL132W, strain cdc53, hits give low values
# [11] = locus YDL214C, strain PRR2, hits give low values
# [12] = locus YDR052C, strain DBF4, hits give low values
# [13] = locus YDR054C, strain cdc34, hits give low values
# [14] = locus YDR226W, strain ADK1, hits give low values
# [15] = locus YDR477W, strain SNF1, hits give low values
# [16] = locus YER123W, strain YCK3, hits give low values
# [17] = locus YER133W, strain GLC7, hits give low values
# [18] = locus YFL009W, strain cdc4, hits give low values
# [19] = locus YFL029C, strain CAK1, hits give low values
# [20] = locus YFR003C, strain YPI1, hits give low values
# [21] = locus YFR019W, strain FAB1, hits give low values
# [22] = locus YFR028C, strain CDC14, hits give low values
# [23] = locus YGR040W, strain KSS1, hits give low values
# [24] = locus YGR052W, strain FMP48, hits give low values
# [25] = locus YGR092W, strain DBF2, hits give low values
# [26] = locus YHR030C, strain SLT2, hits give low values
# [27] = locus YHR079C, strain IRE1, hits give low values
# [28] = locus YHR082C, strain KSP1, hits give low values
# [29] = locus YHR205W, strain SCH9, hits give low values
# [30] = locus YIL147C, strain SLN1, hits give low values
# [31] = locus YJL095W, strain BCK1, hits give low values
# [32] = locus YJL128C, strain PBS2, hits give low values
# [33] = locus YJL157C, strain FAR1, hits give low values
# [34] = locus YJR016C, strain ILV3, hits give low values
# [35] = locus YJR066W, strain TOR1 (second series), hits give low values
# [36] = locus YJR066W, strain TOR1, hits give low values
# [37] = locus YKL048C, strain ELM1, hits give low values
# [38] = locus YKL067W, strain YNK1, hits give low values
# [39] = locus YKL101W, strain HSL1, hits give low values
# [40] = locus YKL193C, strain SDS22, hits give low values
# [41] = locus YKL203C, strain TOR2, hits give low values
# [42] = locus YLR113W, strain HOG1, hits give low values
# [43] = locus YLR133W, strain CKI1, hits give low values
# [44] = locus YLR403W, strain SFP1, hits give low values
# [45] = locus YML070W, strain DAK1, hits give low values
# [46] = locus YMR001C, strain CDC5, hits give low values
# [47] = locus YMR205C, strain PFK2 (second series), hits give low values
# [48] = locus YMR277W, strain FCP1, hits give low values
# [49] = locus YNL006W, strain LST8, hits give low values
# [50] = locus YNL020C, strain ARK1, hits give low values
# [51] = locus YNL161W, strain CBK1, hits give low values
# [52] = locus YNL183C, strain NPR1, hits give low values
# [53] = locus YNL207W, strain RIO2, hits give low values
# [54] = locus YNL222W, strain SSU72, hits give low values
# [55] = locus YNL307C, strain MCK1 (second series), hits give low values
# [56] = locus YOL078W, strain AVO1, hits give low values
# [57] = locus YOL136C, strain PFK27, hits give low values
# [58] = locus YOR061W, strain CKA2, hits give low values
# [59] = locus YOR119C, strain RIO1, hits give low values
# [60] = locus YOR231W, strain MKK1, hits give low values
# [61] = locus YOR329C, strain SCD5, hits give low values
# [62] = locus YPL031C, strain PHO85, hits give low values
# [63] = locus YPL153C, strain RAD53, hits give low values
# [64] = locus YPL204W, strain HRR25, hits give low values
# [65] = locus YPL209C, strain IPL1, hits give low values
# [66] = locus YPL256C, strain CLN2, hits give low values
# [67] = locus YPR025C, strain CCL1, hits give low values
# [68] = locus YPR106W, strain ISR1, hits give low values
# [69] = locus YPR111W, strain DBF20, hits give low values
# [70] = strain NNK1, hits give low values
# [71] = strain TSCII, hits give low values
smiles,measurement,setting,value
N#CC1=C(N)C(C#N)(C#N)C2(CCCCC2)C2CCCC=C12 (configuration not stated),normalized growth,[1],0.984
same,normalized growth,[2],0.982
same,normalized growth,[3],0.979
same,normalized growth,[4],0.982
same,normalized growth,[5],0.982
same,normalized growth,[6],0.98
same,normalized growth,[7],0.985
same,normalized growth,[8],0.983
same,normalized growth,[9],0.988
same,normalized growth,[10],0.98
same,normalized growth,[11],0.993
same,normalized growth,[12],0.977
same,normalized growth,[13],0.973
same,normalized growth,[14],0.983
same,normalized growth,[15],0.982
same,normalized growth,[16],0.984
same,normalized growth,[17],0.978
same,normalized growth,[18],0.978
same,normalized growth,[19],0.973
same,normalized growth,[20],0.985
same,normalized growth,[21],0.985
same,normalized growth,[22],0.985
same,normalized growth,[23],0.971
same,normalized growth,[24],1.05
same,normalized growth,[25],0.958
same,normalized growth,[26],0.972
same,normalized growth,[27],0.989
same,normalized growth,[28],0.975
same,normalized growth,[29],0.953
same,normalized growth,[30],0.985
same,normalized growth,[31],0.951
same,normalized growth,[32],0.961
same,normalized growth,[33],0.991
same,normalized growth,[34],0.989
same,normalized growth,[35],0.969
same,normalized growth,[36],0.968
same,normalized growth,[37],0.985
same,normalized growth,[38],1
same,normalized growth,[39],0.98
same,normalized growth,[40],0.981
same,normalized growth,[41],1.02
same,normalized growth,[42],0.959
same,normalized growth,[43],1
same,normalized growth,[44],0.979
same,normalized growth,[45],0.989
same,normalized growth,[46],0.98
same,normalized growth,[47],1
same,normalized growth,[48],0.985
same,normalized growth,[49],0.99
same,normalized growth,[50],0.998
same,normalized growth,[51],0.979
same,normalized growth,[52],0.963
same,normalized growth,[53],0.971
same,normalized growth,[54],0.982
same,normalized growth,[55],0.995
same,normalized growth,[56],0.979
same,normalized growth,[57],0.99
same,normalized growth,[58],1
same,normalized growth,[59],0.995
same,normalized growth,[60],0.973
same,normalized growth,[61],0.979
same,normalized growth,[62],0.978
same,normalized growth,[63],0.96
same,normalized growth,[64],0.971
same,normalized growth,[65],0.988
same,normalized growth,[66],0.965
same,normalized growth,[67],0.98
same,normalized growth,[68],0.986
same,normalized growth,[69],0.987
same,normalized growth,[70],0.985
same,normalized growth,[71],0.979
COc1cc(C(=O)Oc2c(Cl)cc(Cl)cc2C=Nc2ccc([N+](=O)[O-])cc2C#N)cc(OC)c1OC,normalized growth,[1],0.988
same,normalized growth,[2],0.972
same,normalized growth,[3],0.969
same,normalized growth,[4],0.988
same,normalized growth,[5],0.974
same,normalized growth,[6],0.974
same,normalized growth,[7],0.977
same,normalized growth,[8],0.987
same,normalized growth,[9],0.982
same,normalized growth,[10],0.967
same,normalized growth,[11],0.56 (active)
same,normalized growth,[12],0.989
same,normalized growth,[13],0.968
same,normalized growth,[14],0.978
same,normalized growth,[15],0.598 (active)
same,normalized growth,[16],0.352 (active)
same,normalized growth,[17],0.553 (active)
same,normalized growth,[18],0.961
same,normalized growth,[19],0.983
same,normalized growth,[20],0.975
same,normalized growth,[21],0.593 (active)
same,normalized growth,[22],0.973
same,normalized growth,[23],0.622 (active)
same,normalized growth,[24],0.508 (active)
same,normalized growth,[25],0.302 (active)
same,normalized growth,[26],0.324 (active)
same,normalized growth,[27],0.371 (active)
same,normalized growth,[28],0.497 (active)
same,normalized growth,[29],0.429 (active)
same,normalized growth,[30],0.979
same,normalized growth,[31],0.408 (active)
same,normalized growth,[32],0.928
same,normalized growth,[33],0.565 (active)
same,normalized growth,[34],0.986
same,normalized growth,[35],0.812
same,normalized growth,[36],0.366 (active)
same,normalized growth,[37],0.765 (active)
same,normalized growth,[38],0.558 (active)
same,normalized growth,[39],0.654 (active)
same,normalized growth,[40],0.965
same,normalized growth,[41],0.678 (active)
same,normalized growth,[42],0.458 (active)
same,normalized growth,[43],0.543 (active)
same,normalized growth,[44],0.439 (active)
same,normalized growth,[45],0.544 (active)
same,normalized growth,[46],0.98
same,normalized growth,[47],0.59 (active)
same,normalized growth,[48],0.97
same,normalized growth,[49],0.991
same,normalized growth,[50],0.503 (active)
same,normalized growth,[51],0.98
same,normalized growth,[52],0.465 (active)
same,normalized growth,[53],0.981
same,normalized growth,[54],0.975
same,normalized growth,[55],0.5 (active)
same,normalized growth,[56],0.975
same,normalized growth,[57],0.492 (active)
same,normalized growth,[58],0.439 (active)
same,normalized growth,[59],0.549 (active)
same,normalized growth,[60],0.46 (active)
same,normalized growth,[61],0.971
same,normalized growth,[62],0.572 (active)
same,normalized growth,[63],0.581 (active)
same,normalized growth,[64],0.548 (active)
same,normalized growth,[65],0.976
same,normalized growth,[66],0.431 (active)
same,normalized growth,[67],0.963
same,normalized growth,[68],0.971
same,normalized growth,[69],0.945
same,normalized growth,[70],0.979
same,normalized growth,[71],0.98
